# Experimental data from PubChem BioAssay (NCATS).
# Records with an inconclusive call do not appear. A call without a number means that no potency is given here. Values without a mark were called inactive. Active and inactive are the calls of the source. Calls follow the shape of the dose curve; as a rule, active = well fitted inhibition curve with a large enough effect; inconclusive = small, poorly fitted or top-dose-only effect; inactive = flat fitted curve, though single readings scatter.
# Target: Calcium and integrin-binding protein 1 (Homo sapiens) (UniProt Q99828)
# Assay: Primary qHTS for Identification of Calcium Integrin Binding Protein 1 (CIB1) Competitor (AID 1508620);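 also: GST tagged CIB1 binding a fluorescein labelled alphaIIb integrin peptide tracer; top concentration of the series differs between compounds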
# Details: CIB1-GST / FITC-alphaIIb peptide fluorescence polarization; series mostly up to 57.7 µM
# Procedure, shortened: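 Fluorescence polarization competition: CIB1-GST (1 uM final) preincubated with compound 15 min at room temperature, then FITC-labeled alphaIIb peptide (100 nM final) added for another 15 min. Polarization read at Ex 480/Em 540.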
# Sequence of Calcium and integrin-binding protein 1 (Homo sapiens) (Q99828 whole entry, looked up): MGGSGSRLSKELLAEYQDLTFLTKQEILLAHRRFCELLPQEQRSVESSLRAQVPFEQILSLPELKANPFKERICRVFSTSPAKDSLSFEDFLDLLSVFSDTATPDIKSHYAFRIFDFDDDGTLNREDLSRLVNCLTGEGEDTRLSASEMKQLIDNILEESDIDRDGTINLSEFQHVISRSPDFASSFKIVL
SMILES,Potency,"activity change, negative = inhibition"
C/C=C/C=C/C=C/C(=O)O[C@@H]1C=C(CO)C(O)(C(=O)O)[C@@]2(C)CCCC(C)(C)[C@H]12 (some centres undefined),inactive,–
CCCCS(=O)(=O)Nc1ncnc(OCCOc2ncc(Br)cn2)c1-c1ccc(Br)cc1,inactive,–
COc1cc(C(=O)OC[C@H]2O[C@H](O[C@@]3(CO)O[C@@H](CO)[C@H](O)[C@H]3O)[C@H](O)[C@@H](O)[C@@H]2O)ccc1O,inactive,–
O=C(O)CCc1cc2ccoc2cc1O[C@@H]1O[C@H](CO[C@@H]2OC[C@](O)(CO)[C@H]2O)[C@@H](O)[C@H](O)[C@H]1O,inactive,–
CC1NC(=O)C(Cc2c[nH]c3ccccc23)NC1=O (centres undefined),inactive,–
COc1cccc2c1CCC[C@H]2CN(C)CCc1ccc2ccoc2c1,inactive,–
O=C(O)c1cc(O[C@@H]2O[C@H](CO[C@@H]3OC[C@@H](O)[C@H](O)[C@H]3O)[C@@H](O)[C@H](O)[C@H]2O)c2ccccc2c1O,inactive,–
Cc1ncc([N+](=O)[O-])n1CC(O)CN1CCOCC1 (centres undefined),inactive,–
CC1CCC2C(C)(C)CC(C)(CO)C2(O)C1C(=O)O (centres undefined),inactive,–
COc1cc(/C=C/C(=O)OC2CC(C)=C(C(=O)O)/C2=C/CO[C@@H]2O[C@H](CO)[C@@H](O)[C@H](O)[C@H]2O)ccc1O (some centres undefined),inactive,–
CC1(C)CC2C(C1)C1(C)CCC13OC3(CO)C2O (centres undefined),inactive,–
CC(C)[C@H]1CCC(CO)=C[C@@H]1/C=C(\CO)C(=O)O,inactive,–
O=C(/C=C/c1ccc(O)c(O)c1)OCc1ccccc1O[C@@H]1O[C@H](CO)[C@@H](O)[C@H](O)[C@H]1O,inactive,–
COc1cc(CC(COC2OC(CO)C(O)C(O)C2O)c2cc(/C=C/CO)cc(OC)c2O)ccc1O (centres undefined),inactive,–
CCOC(=O)[C@H](CCc1ccccc1)CC1(C(=O)N[C@H]2CCc3ccccc3N(CC(=O)O)C2=O)CCCC1,inactive,–
O=C(NN1CCCCC1)c1nn(-c2ccc(Cl)cc2Cl)c(-c2ccc(C#Cc3ccc(C(F)(F)F)cc3)s2)c1CNS(=O)(=O)N1CCCC1,inactive,–
C=CC1(C)CC(OC(=O)C(=C)C(O)COC(C)=O)C(C(=C)C(=O)OC)C(O)C1C(=C)CO (centres undefined),inactive,–
C[C@@H]1C/C=C/C=C\C=C\C=C\[C@H](O[C@@H]2O[C@H](C)[C@@H](O)[C@H](N)[C@@H]2O)C[C@@H]2O[C@](O)(C[C@@H](O)C[C@H]3O[C@@H]3/C=C/C(=O)O1)C[C@H](O)[C@H]2C(=O)O,inactive,–
C[C@@H]1O[C@@H](O[C@H]2[C@H](O[C@H]3CC[C@@]4(C)C(CC[C@]5(C)C4CC=C4[C@@H]6CC(C)(C)CC[C@]6(C(=O)O)CC[C@]45C)[C@]3(C)CO)OC[C@H](O)[C@@H]2O)[C@H](O)[C@H](O[C@@H]2OC[C@@H](O)[C@H](O)[C@H]2O)[C@H]1O (some centres undefined),inactive,–
CCN[C@@H]1C[C@H](N)[C@@H](O[C@H]2OC(CN)=CC[C@H]2N)[C@H](O)[C@H]1O[C@H]1OC[C@](C)(O)[C@H](NC)[C@H]1O,inactive,–

SMILES,Potency,"activity change, negative = inhibition"
N#CCc1ccc(O)cc1O[C@@H]1O[C@H](CO)[C@@H](O)[C@H](O)[C@H]1O,inactive,–
C=C[C@](C)(CC/C=C(\C)C(=O)O)O[C@@H]1OC[C@H](O)[C@H](O)[C@H]1O,inactive,–
OC[C@H]1O[C@@H](n2cnc3c2NC=NC[C@H]3O)C[C@@H]1O,inactive,–
CO[C@H]1C=C2C(CC[C@H](O[C@@H]3O[C@H](CO)[C@@H](O)[C@@H](O)[C@H]3O)C2(C)C)[C@]2(C)CC[C@]3(C)C([C@H](C)C(O)C(C=C(C)C)O[C@@H]4O[C@H](CO)[C@@H](O)[C@@H](O)[C@H]4O)CC[C@@]3(C)C12 (some centres undefined),inactive,–
COc1ccc([C@H]2Cc3cccc(O)c3C(=O)O2)cc1,inactive,–
C=C1CC2C3(C)C(O)CC(=O)C(C)(C)C3C(OC(C)=O)C(OC(C)=O)C2(C)C2C(=O)OC(C)(C(=O)OC)C(=O)C12C (centres undefined),inactive,–
CC1CCC2(C(=O)OC3OC(COC4OC(CO)C(O)C(O)C4O)C(O)C(O)C3O)CCC3(C)C(=CCC4C5(C)CCC(O)C(C)(C(=O)O)C5CCC43C)C2C1(C)O (centres undefined),inactive,–
CCC(C)/C=C(C)/C=C/C1=CC2=C(Cl)C(=O)C(C)(OC(C)=O)C(=O)C2=CN1C1CCCCN(C(CCC(N)=O)C(=O)O)C1=O (centres undefined),inactive,–
C=CC(C)(C)O[C@@H]1O[C@H](CO[C@@H]2OC[C@](O)(CO)[C@H]2O)[C@@H](O)[C@H](O)[C@H]1O,inactive,–
C=C1CC/C=C(/CO)C(=O)C[C@@H]2[C@@H]1CC2(C)C,inactive,–
COCCCNCC1COc2ccccc2O1 (centres undefined),inactive,–
CCOC(=O)[C@H](CCc1ccccc1)N[C@@H](C)C(=O)N1C2CCCCC2C[C@H]1C(=O)O (some centres undefined),inactive,–
C[C@@H]1O[C@@H](O[C@H]2[C@H](O)[C@@H](O)[C@H](OC[C@H]3O[C@@H](OC(=O)[C@]45CCC(C)(C)C[C@H]4C4=CCC6[C@@]7(C)C[C@H](O)[C@H](O[C@@H]8O[C@H](CO)[C@@H](O)[C@H](O)[C@H]8O)[C@@](C)(C(=O)O)C7CC[C@@]6(C)[C@]4(C)CC5)[C@H](O[C@@H]4O[C@H](CO)[C@@H](O)[C@H](O)[C@H]4O)[C@@H](O)[C@@H]3O)O[C@@H]2CO)[C@H](O)[C@H](O)[C@H]1O (some centres undefined),–,0.065% [at 12.4 µM]
CCC(CC)n1ccc2c(C(=O)NCc3c(C)cc(C)[nH]c3=O)cc(C#N)cc21,inactive,–
O=C1NC(=Nc2ccccc2F)S/C1=C\c1ccc(C(=O)O)cc1,inactive,–
C=C1CC2(C(=O)O)CC1CCC2C1(C)CCCC2(C)C(=O)OC(O)C21 (centres undefined),inactive,–
CCOc1nc2cccc(C(=O)OCc3oc(=O)oc3C)c2n1Cc1ccc(-c2ccccc2-c2noc(O)n2)cc1,inactive,–
C[C@@H]1C[C@H](O)/C=C/[C@H](O)[C@@H](O)CC(=O)O1,inactive,–
CCOC(=O)c1ccnc(CNCC(=O)N(CC)CCN(C)C)c1,inactive,–
